Measurements taken from PubChem BioAssay AID588413 (Sanford-Burnham Center for Chemical Genomics, 2011).
“And” between values parts separate entries of the source, which are not always exact repeats. Equal entries are not always repeated. Hit rate of the full screen: of about 340,000 compounds, about 2,500 (0.74%) were called active.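 How the source made its calls: active means inhibition above about 55% (limit read from the data); inactive means the rest.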 Only a selection was taken, and actives are over-represented in it overall.

Assay: Gli-Sufu pathway antagonists, primary screen, luciferase luminescence, Sufu-KO-LIGHT cells, uHTS (AID 588413);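 further: 0% = DMSO-treated cells and 100% = wells with medium but no cells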
Details: Sufu-KO-LIGHT fibroblasts, Gli luciferase reporter luminescence; at 5 µM; stronger effect = higher value
In the case of `COc1cc(C2C3C(=O)N(c4ccccc4)C(=O)C3ON2c2ccccc2)ccc1O` (stereo unspecified), the inhibition is reported as 1.38% (inactive). In the case of `O=C1CCCCN1CCCC(=O)N1CCCC(Nc2ccc(F)cc2)C1` (stereo unspecified), the inhibition is reported as 45.4% (inactive). In the case of `Cc1ccc(C(=O)C[n+]2cc(-c3ccccc3)n3c2CCCCC3)cc1`, the inhibition is reported as 67.1% (active) and 72.5% (active). With `CCN(CC(=O)Nc1c(F)cccc1F)C(=O)c1ccc(Sc2nncn2C)c([N+](=O)[O-])c1` the inhibition was 31.3% (inactive). In the case of `CN(C)c1ccc(CSc2ccccc2)cc1`, the inhibition is reported as -50.9% (inactive). With `CCCCCCCCCCOC(=O)Cn1c(COc2cccc(OC)c2)[n+](C)c2ccccc21` the inhibition was 79.7% (active). For `COc1ccc(Cc2nnc(SC)[nH]c2=O)cc1`, the inhibition was -8.83% (inactive). In the case of `Cc1ccccc1NC(=O)NC1(C(=O)N2CCCC2)CCCCC1`, the inhibition is reported as 44.2% (inactive). In the case of `O=C1C=C(c2ccnc3cc(Cl)ccc23)C[C@@H](c2ccc3c(c2)OCO3)C1`, the inhibition is reported as 66.7% (active). In the case of `O=C(CSc1cccc2cccnc12)N/N=C/c1cccnc1`, the inhibition is reported as 71% (active). In the case of `COc1cc2c(cc1OC)CN(CC(=O)Nc1ccc(F)cc1)CC2`, the inhibition is reported as 9.09% (inactive). In the case of `COc1ccc(S(=O)(=O)N2CCCC(C(=O)NCCCn3ccnc3)C2)cc1OC` (stereo unspecified), the inhibition is reported as 15.1% (inactive). With `CCCOc1ccc(Cc2c(O)nc(SC)[nH]c2=O)cc1C` the inhibition was -2.99% (inactive). In the case of `COc1cccc2cc(C(N)=O)/c(=N\NC(=O)c3ccccc3)oc12`, the inhibition is reported as 61.3% (active). In the case of `CCOC(=O)CN(C(=O)COc1nc(-c2ccccc2)cc(C)c1C#N)c1ccc(F)cc1`, the inhibition is reported as 5.59% (inactive). With `COCCN(Cc1ccccc1)C(=O)Cc1ccc(S(=O)(=O)N2CCOCC2)s1` the inhibition was 4.55% (inactive). With `CCn1c(NCCc2ccc(OC)c(OC)c2)nc2c1c(=O)n(C)c(=O)n2C` the inhibition was 11.3% (inactive). For `O=C(c1cc(COc2ccc(F)c(F)c2)on1)N1CCOCC1`, the inhibition was -41.7% (inactive). With `Cc1ccc(C)c(NS(=O)(=O)c2c(C)[nH]c(C)c2C(=O)N2CCCCC2)c1` the inhibition was -12.2% (inactive). In the case of `CC1CC2=C(CC1/C=N/NC(N)=S)C(C)(C)CCC2` (stereo unspecified), the inhibition is reported as 72.7% (active). With `O=C(CS(=O)(=O)c1cn(Cc2cccc(F)c2)c2ccccc12)N1CCCCC1` the inhibition was 9.01% (inactive). For `CSc1ncccc1C(=O)Nc1ccc(C)cn1`, the inhibition was -28.8% (inactive). For `O=C(CNS(=O)(=O)c1ccc(Br)s1)N1CCN(C(=O)c2ccco2)CC1`, the inhibition was -4.48% (inactive). With `O=C(Nc1ccnn1C1CCN(Cc2cccc(OCCO)c2)CC1)C1CCCC1` the inhibition was 10.8% (inactive). With `Cc1cc([N+](=O)[O-])ccc1NCc1cccc([N+](=O)[O-])c1` the inhibition was 8.75% (inactive). For `Cc1cc(C(=O)NC2CC(C)(C)Cc3c2cnn3-c2ccccc2)n[nH]1` (stereo unspecified), the inhibition was 7.64% (inactive). In the case of `CCN(CC)C(CNC(=O)CSc1nnnn1-c1cccc(F)c1)c1ccco1` (stereo unspecified), the inhibition is reported as 10% (inactive). For `CCc1ccc2nc(N(CCCN(C)C)C(=O)c3ccc4c(c3)OCCO4)sc2c1`, the inhibition was 11.7% (inactive). For `CCC(C)(C)NC(=O)C(c1ccc(O)cc1)N(Cc1ccco1)C(=O)CCC(=O)Nc1ccccn1` (stereo unspecified), the inhibition was -4.35% (inactive). For `CCn1nc(C(=O)Nc2ccc(N3CCOCC3)cc2)c2ccccc2c1=O`, the inhibition was 6.24% (inactive). With `Cn1cc(S(=O)(=O)Nc2ccc(Cl)cc2Cl)c(=O)n(C)c1=O` the inhibition was 1.79% (inactive). In the case of `CC(=O)c1cccc(CN2CCC(CO)(Cc3ccccc3)CC2)c1`, the inhibition is reported as 30.4% (inactive). For `CC(=O)N1CCCc2cc(S(=O)(=O)N3CCCC(C(=O)NCc4ccc(Cl)cc4)C3)ccc21` (stereo unspecified), the inhibition was 27% (inactive). With `Cc1cccc(NC(=O)C2CCCN2S(=O)(=O)c2ccc(F)cc2)c1C` (stereo unspecified) the inhibition was 10.9% (inactive). With `O=C(CN1C(=O)c2ccccc2S1(=O)=O)N1CCc2ccccc21` the inhibition was 64.8% (active). With `Cc1ccc(C(=O)C(=S)N2CCOCC2)cc1` the inhibition was -12.9% (inactive). With `CC(C)Oc1ccc(CN2CCC(n3nccc3NC(=O)c3cccnc3)CC2)cc1` the inhibition was 61.3% (active). In the case of `O=C(O)CCCn1c(=O)c2cccn2c2ccc(F)cc21`, the inhibition is reported as 4.96% (inactive). For `O=C(CN1CCCCC1)NC(=O)Nc1ccccc1F`, the inhibition was -7.73% (inactive). In the case of `Brc1ccc2nc(N3CCCC3)sc2c1`, the inhibition is reported as -88.5% (inactive). With `COCOc1cc(O)c(C(=O)/C=C/c2ccc(OCOC)c(OCOC)c2)c(OCOC)c1` the inhibition was 3.02% (inactive). For `CCOc1cccc(C(=O)Nc2cnn(Cc3ccccc3)c2)c1`, the inhibition was -43.8% (inactive). For `CC1CN(C(=O)c2ccccc2NS(=O)(=O)c2cccc([N+](=O)[O-])c2)CC(C)O1` (stereo unspecified), the inhibition was -7.72% (inactive). In the case of `COc1ccc(C(=O)NC2CCCc3c2cnn3-c2cccc(C)c2C)c(OC)n1` (stereo unspecified), the inhibition is reported as 57% (active). In the case of `N#Cc1c(-c2cccs2)nc(SCC(=O)c2ccc(Br)cc2)[nH]c1=O`, the inhibition is reported as 4.3% (inactive). With `Cc1ccc(SC(=O)COc2ccc(C)c(C)c2)cc1` the inhibition was -16.4% (inactive). With `COc1ccc(Nc2ncnc3ccc(Br)cc23)c(OC)c1` the inhibition was 26.3% (inactive). In the case of `O=C(Nc1nc2ccc([N+](=O)[O-])cc2s1)c1ccc(S(=O)(=O)N2CCCc3ccccc32)cc1`, the inhibition is reported as 77.6% (active). In the case of `COC(=O)Cc1[nH]n(-c2nc3ccccc3s2)c(=O)c1C(C)=Nc1ccc(OC)cc1`, the inhibition is reported as 79.5% (active). With `O=C(COc1ccc(Cl)cc1Cl)NCCCNC(=O)c1cnccn1` the inhibition was -2.79% (inactive). With `COc1cccc(CC(=NO)c2cccc(OC)c2)c1` the inhibition was -2.96% (inactive). For `COCCn1cnnc1SCC(=O)Nc1cccc(S(=O)(=O)N2CCCCC2)c1`, the inhibition was -21.3% (inactive). With `NC(=O)NC(CC(=O)NNC(=O)c1ccccn1)c1ccc(Cl)cc1` (stereo unspecified) the inhibition was 5.55% (inactive). For `CC1=C(C(=O)NC2CC(C)(C)Cc3c2cnn3-c2ccc(C)cc2)OCCO1` (stereo unspecified), the inhibition was 13.4% (inactive). For `O=[N+]([O-])c1cc([N+](=O)[O-])c(Oc2cc(F)cc(F)c2F)cc1NN1CCCCC1`, the inhibition was -2.49% (inactive). In the case of `CCCCOc1ccc(NC(=O)CSCC(=O)OCC)cc1`, the inhibition is reported as 0.02% (inactive).
